The whole screen tested about 190,000 compounds, of which about 4,100 (2.2%) were called active. For the sample, actives were picked, then their nearest neighbours and some compounds at random. A number with no mark means an inactive call.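 The calls were made as follows: active = thallium flux slope and its plate-corrected score both differing from the plate sample mean at a set confidence after two filtering rounds, in either direction; inactive = the rest.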
The compounds below were run against Solute carrier family 12 member 5 (Homo sapiens) (UniProt Q9H2X9) (assay: KCC2 cotransporter modulators, thallium flux, primary screen, cell-based, HEK293 KCC2, FluoZin-2 fluorescence, MLSMR (AID 1456;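 also: slope of fluorescence scaled to starting intensity during 10 to 20 s after thallium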)). Conditions: KCC2 cells, thallium flux FluoZin-2 fluorescence; at 10 µM.
Solute carrier family 12 member 5 (Homo sapiens), sequence (Q9H2X9 whole entry, looked up): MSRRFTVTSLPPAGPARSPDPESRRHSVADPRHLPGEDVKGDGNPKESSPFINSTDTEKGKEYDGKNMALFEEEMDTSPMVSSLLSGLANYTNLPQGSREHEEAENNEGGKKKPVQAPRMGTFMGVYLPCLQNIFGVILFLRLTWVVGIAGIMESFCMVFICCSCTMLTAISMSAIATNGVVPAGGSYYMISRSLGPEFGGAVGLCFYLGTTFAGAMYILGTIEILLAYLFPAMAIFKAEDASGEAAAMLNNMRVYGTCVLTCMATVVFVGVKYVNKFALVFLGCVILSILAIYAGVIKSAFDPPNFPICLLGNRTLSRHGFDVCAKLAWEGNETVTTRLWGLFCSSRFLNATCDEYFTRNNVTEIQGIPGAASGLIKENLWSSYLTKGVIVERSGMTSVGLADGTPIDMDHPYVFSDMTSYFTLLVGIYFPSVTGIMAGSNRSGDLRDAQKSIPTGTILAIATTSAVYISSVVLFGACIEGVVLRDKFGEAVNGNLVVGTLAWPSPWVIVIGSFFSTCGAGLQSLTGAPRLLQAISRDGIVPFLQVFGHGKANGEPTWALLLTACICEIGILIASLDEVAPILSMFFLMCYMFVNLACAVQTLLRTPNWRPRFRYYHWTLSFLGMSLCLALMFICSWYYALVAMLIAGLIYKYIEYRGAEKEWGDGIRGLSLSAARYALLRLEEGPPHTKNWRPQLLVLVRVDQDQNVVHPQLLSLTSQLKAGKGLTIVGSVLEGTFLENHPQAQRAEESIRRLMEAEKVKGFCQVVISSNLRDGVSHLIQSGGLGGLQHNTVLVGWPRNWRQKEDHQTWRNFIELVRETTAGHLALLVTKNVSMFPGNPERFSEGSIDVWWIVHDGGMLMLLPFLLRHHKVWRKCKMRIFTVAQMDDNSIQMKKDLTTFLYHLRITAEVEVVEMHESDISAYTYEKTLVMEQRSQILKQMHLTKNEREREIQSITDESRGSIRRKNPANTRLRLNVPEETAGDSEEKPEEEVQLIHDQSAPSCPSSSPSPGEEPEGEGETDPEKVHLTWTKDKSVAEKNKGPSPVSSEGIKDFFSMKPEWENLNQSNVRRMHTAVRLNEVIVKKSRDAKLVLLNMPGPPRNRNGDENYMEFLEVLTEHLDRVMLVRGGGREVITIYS

SMILES	B-score of Tl+ flux slope (higher = more flux/activation; lower = inhibition)
O=C(Nc1nc2c(F)cc(F)cc2s1)C1COc2ccccc2O1 (centres undefined)	67.4 (active)
O=C(NNc1cc(Cl)cc(Cl)c1)c1c(F)cccc1Cl	-0.755
O=C(CSc1nnc(-c2cccs2)n1Cc1ccco1)c1ccc2c(c1)OCO2	-2.4
COc1ccc(NCc2nnc(SCc3ccccc3)n2-c2ccc(OC)cc2)cc1	-2.95
CCOC(=O)C(C)n1cnc2sc(C)c(C)c2c1=O (centres undefined)	0.498
O=C(NCc1ccco1)C1CCCN1S(=O)(=O)c1ccccc1C(F)(F)F (centres undefined)	0.797
N#Cc1nc(COc2ccc(-c3ccccc3)cc2)oc1NCc1cccnc1	-4.77 (active)
O=C(CCCn1c(SCC(=O)c2ccccc2)nc2ccccc2c1=O)NCC1CCCO1 (centres undefined)	-0.113
S=c1[nH]nc(-c2cc(-c3ccccc3)n[nH]2)n1/N=C/c1c2ccccc2cc2ccccc12	-1.01
O=C(NN=C1CCC(=NNC(=O)c2cccnc2)CC1)c1cccnc1	0.0392
CCC(C)[C@@H](C(=O)N1CCNCC1)n1cc(CCCCN)nn1 (some centres undefined)	0.0703
CC(NC(=O)C(=O)Nc1nccs1)c1ccccc1 (centres undefined)	2.74
O=[N+]([O-])c1ccccc1/C=N/n1c(COc2ccccc2)n[nH]c1=S	24.3 (active)
O=C(c1ccc(=O)oc1)N1CCC(C(O)(c2ccccc2)c2ccccc2)CC1	-0.673
CC(C)Cc1ccc(C(C)C(=N)N)cc1 (centres undefined)	0.737
COC(=O)CNC(=O)c1ccccc1[N+](=O)[O-]	0.532
O=C(NC(CC(=O)N1CCN(c2ccccc2)CC1)c1ccccc1)c1ccccc1Cl (centres undefined)	-2.77 (active)
CC1C(=O)NC(=O)C1c1ccccc1 (centres undefined)	0.0909
CC(C)CC(=O)NC(=S)NNC(=O)c1cccc([N+](=O)[O-])c1	0.86
O=C(CSCc1ccccc1)N1CCc2ccccc21	-2.43 (active)
COCCCNC(=O)c1ccc2c(c1)ncn2-c1ccccc1OC	-0.0358
COc1ccc(-n2c(C)csc2=S)cc1	0.0167

SMILES	B-score of Tl+ flux slope (higher = more flux/activation; lower = inhibition)
Cc1noc(C)c1C(=O)OCC(=O)N1CCN(S(=O)(=O)c2ccc3ccccc3c2)CC1	-0.121
CCN(CC)CCCN=C(N)N	0.285
COc1ccc(N2C(=O)CNC2=S)cc1	0.069
COC(=O)c1ccc(S(=O)(=O)NCc2ccccc2)n1C	-0.343
Nc1c(C(=O)NCc2ccccc2)nnn1Cc1cccc(Cl)c1	-1.02
O=C(Cc1csc(Nc2nc(=S)[nH]c3ccccc23)n1)NCCCN1CCN(c2cccc(Cl)c2)CC1	18.7 (active)
Cc1cc(NC(=O)CN2CCCC(C)C2)n(-c2nc3ccccc3s2)n1 (centres undefined)	0.312
CC(C)CCN1NC2(CCC(C)CC2)NC1=S (centres undefined)	1.32
C/C(=N\NC(=O)CC(C)C)c1c(C(F)(F)F)[nH]n(-c2nc3ccccc3s2)c1=O	-1.82
O=[N+]([O-])c1ccc(N=Cc2c(O)ccc3ccccc23)cc1	-0.766
O=C(CSc1nnc(-c2cccs2)n1-c1ccccc1)N1CCN(C(=O)c2ccco2)CC1	0.0437
COc1ccc(Cl)cc1C(=O)NNC(=O)c1nc2nc(C)cc(C)n2n1	-1.53
O=C(NNS(=O)(=O)c1ccccc1C(F)(F)F)c1cc2ncc(C(F)(F)F)cc2s1	-0.726
CC(=O)c1sc(NC(=O)c2cccc3ccccc23)nc1C	3.04
O=C(NNS(=O)(=O)Cc1ccccc1)c1ccc([N+](=O)[O-])cc1	0.00978
COc1ccc([N+](=O)[O-])cc1NC(=O)COC(=O)/C=C/c1ccco1	-3.66 (active)
C#CCNc1ccc(C(=O)OCC)cc1	0.0911
Cc1ccc(N=Cc2c(O)cc(C)oc2=O)c(C)c1	1.91
COc1ccc(/C=C/C(=O)Nc2ccc(C)cc2)cc1S(=O)(=O)N1CCOCC1	0.752
Nc1nnn(CC(=O)N/N=C/c2ccc(O)cc2)n1	0.292
COc1ccc(F)cc1S(=O)(=O)N1CCCCC1	-0.191
COc1cccc(NC(=O)C(Sc2nc3ccccc3c(=O)n2CC(C)C)c2ccccc2)c1 (centres undefined)	7.69 (active)

SMILES	B-score of Tl+ flux slope (higher = more flux/activation; lower = inhibition)
Cn1nccc1NC(=O)Nc1ccc(OC(F)(F)F)cc1	-0.213
CCCc1cc(-c2n[nH]c(=S)n2Cc2ccccc2)cs1	4.54 (active)
CC(=O)Nc1ccc(S(=O)(=O)NC2(C(F)(F)F)C(=O)NC(C)=C2C#N)cc1 (centres undefined)	-0.983
Clc1cccc(CN2COc3c(cc(Cl)c4cccnc34)C2)c1	4.19 (active)
COC(=O)C1=C(N)Oc2cc(C)[nH]c(=O)c2C1c1ccc(Cl)cc1 (centres undefined)	-2.12
Cc1ccc(-c2nnn(CC(=O)N(Cc3ccco3)C(C(=O)NC(C)(C)C)c3ccncc3)n2)o1 (centres undefined)	-1.04
CN(C(=O)CSc1nnc(-c2c[nH]c3ccccc23)o1)C1CCS(=O)(=O)C1 (centres undefined)	-0.897
CCOc1ccc(NC(=O)C2CCCN(C(=O)Nc3ccccc3)C2)cc1 (centres undefined)	-0.0798
COCc1cc(=O)[nH]c(SC)n1	-0.453
CC(C)N1C(=O)C2C(C(=O)NC3CCCCC3)C3C=CC2(O3)C1C(=O)NC1CCCC1 (centres undefined)	-0.424
NS(=O)(=O)c1ccc(CNC(=O)c2cnccn2)cc1	1.11
Cc1n[nH]c(=S)n1/N=C/c1ccc(Br)o1	-0.354
COc1cccc(N2C(=O)CC(N3CCc4ccccc4C3)C2=O)c1 (centres undefined)	0.0221
O=C(CN1CCN(c2ccc(Cl)cc2)CC1)NCc1cccs1	-1.03
O=C(Nc1ccccc1)N1CCN(Cc2ccccc2)CC1	-0.481
COC(=O)c1sccc1NC(=O)CC1C(=O)NCCN1C(=O)Nc1ccc(F)cc1F (centres undefined)	-0.52
NC(=O)C1(C(N)=O)OC1c1ccc(Cl)cc1Cl (centres undefined)	0.213
COc1cc([N+](=O)[O-])ccc1NC(=S)N1CCN(c2ccccn2)CC1	-1.11
N#Cc1nc(Cc2cccc3ccccc23)oc1NCc1ccc2c(c1)OCO2	-5.13 (active)
Cn1c(CNc2nc(-c3ccccc3)cs2)nnc1SCC(=O)c1ccccc1	-4.57 (active)

Reference: PubChem BioAssay AID1456 (Vanderbilt High Throughput Screening Facility, 2008)
